{"source": "PubChem BioAssay (Tox21)", "note": "Inconclusive results are not listed. Unmarked numbers belong to inactive results. Unless noted, calls follow the shape of the dose curve; as a rule, active = well fitted cell-killing curve with a large enough effect in the repeat runs; inconclusive = weak or mixed curves, or effect the other way; inactive = flat fitted curve, though single readings scatter. % is scaled to controls: 0 for no effect and ±100 for the full control effect."}
{"target": "Estrogen receptor beta (Homo sapiens) (UniProt Q92731)", "sequence (Q92731 whole entry, looked up)": "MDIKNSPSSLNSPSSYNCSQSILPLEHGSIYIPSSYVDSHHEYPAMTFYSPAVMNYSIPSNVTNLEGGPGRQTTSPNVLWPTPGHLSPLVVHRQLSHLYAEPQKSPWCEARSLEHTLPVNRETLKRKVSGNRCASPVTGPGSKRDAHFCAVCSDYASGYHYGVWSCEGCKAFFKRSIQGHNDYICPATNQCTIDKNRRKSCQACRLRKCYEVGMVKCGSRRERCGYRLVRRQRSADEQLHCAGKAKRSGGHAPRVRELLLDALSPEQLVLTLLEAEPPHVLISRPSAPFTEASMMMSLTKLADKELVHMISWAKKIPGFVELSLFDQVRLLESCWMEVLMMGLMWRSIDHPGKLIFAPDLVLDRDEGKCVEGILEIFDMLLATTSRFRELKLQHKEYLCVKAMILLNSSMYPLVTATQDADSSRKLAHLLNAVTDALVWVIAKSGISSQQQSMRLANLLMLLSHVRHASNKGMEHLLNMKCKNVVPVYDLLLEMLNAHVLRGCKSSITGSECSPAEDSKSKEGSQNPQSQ", "experiment": "qHTS assay to identify small molecule antagonists of the estrogen receptor beta (ER-beta) signaling pathway (AID 1259378; active = well fitted inhibition curve with a large enough effect in the signal ratio in the repeat runs, not every such curve was filed as active; the % refers to the signal ratio)", "conditions": "ER-beta-UAS-bla HEK293T, beta-lactamase FRET ratio, 16 h; series mostly up to 92.4 µM; activity, negative = inhibition: at the top concentration", "method_in_brief": "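Antagonist mode: compounds added to beta-lactamase reporter HEK293T ER-beta-UAS cells stimulated with E2 (1nM final), 16 hr at 37C. LiveBLAzer B/G FRET substrate, 2 hours room temperature, fluorescence read-out.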"}
{"smiles": "C=C1CC/C=C(\\C)CC[C@@H]2[C@@H]1CC2(C)C", "activity, negative = inhibition": "17%"}
{"smiles": "CC1(C)S[C@@H]2[C@H](N=CN3CCCCCC3)C(=O)N2[C@H]1C(=O)O", "activity, negative = inhibition": "-4.65% [at 42.5 µM]"}
{"smiles": "Nc1ncnc(Nc2ccccc2)n1", "activity, negative = inhibition": "-8.39% [at 42.5 µM]"}
{"smiles": "CCN1CCc2nc(N)oc2CC1", "activity, negative = inhibition": "12.5% [at 42.5 µM]"}
{"smiles": "CN(C)c1ccc(C=O)cc1", "activity, negative = inhibition": "-14.2%"}
{"smiles": "CC(N)C(=O)OC(C)(C)Cc1ccc(Cl)cc1", "note": "(centres undefined)", "activity, negative = inhibition": "3.98% [at 42.5 µM]"}
{"smiles": "Cc1cc(Cl)c(C)cc1Cl", "activity, negative = inhibition": "-8.99%"}
{"test_system": "not listed separately", "experiment": "qHTS assay to identify small molecule agonists of the androgen receptor (AR) signaling pathway in the presence of an antagonist - cell viability counter screen (AID 1259379);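 also: MDA-kb2 human breast cancer cells carrying an MMTV luciferase reporter; nearly all actives have a fitted effect of over 25% in size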", "conditions": "MDA-kb2 viability, CellTiter-Fluor, 16 h; series mostly up to 92.4 µM; activity change, negative = cytotoxicity: at the top concentration", "method_in_brief": "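A CellTiter-Fluor read-out measured viability of MDA-kb2 reporter cells (MMTV promoter with AR and GR response elements). Treatment: nilutamide 3.0uM final with compounds at 15 concentrations, 16 hr, 37C, 0% CO2.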"}
{"smiles": "NS(=O)(=O)c1ccc(NC(=O)CCC(=O)O)cc1", "activity change, negative = cytotoxicity": "5.41% [at 42.5 µM]"}
{"smiles": "CCCCCCCCSCC", "activity change, negative = cytotoxicity": "1.12%"}
{"smiles": "CC(C)N(c1ccccc1)C(C)C", "activity change, negative = cytotoxicity": "0.194%"}
{"smiles": "CC(C)CC(=O)O", "activity change, negative = cytotoxicity": "4.7%"}
{"smiles": "C=C(C)C(=O)OCCOP(=O)(O)OCCOC(=O)C(=C)C", "activity change, negative = cytotoxicity": "4.64%"}
{"smiles": "CC(=O)NCCCCCC(=O)O", "activity change, negative = cytotoxicity": "3.68% [at 42.5 µM]"}
{"smiles": "COC(=O)CCCCCCCC(=O)OC", "activity change, negative = cytotoxicity": "1.11%"}
{"smiles": "CN(C)C(=O)CNC(=O)Cc1ccccc1", "activity change, negative = cytotoxicity": "1.74% [at 42.5 µM]"}
{"smiles": "C[C@H](N)[C@H](O)c1cccc(O)c1", "activity change, negative = cytotoxicity": "-0.45% [at 42.5 µM]"}
{"smiles": "Cc1ccc2c(c1)OCC(=O)CO2", "activity change, negative = cytotoxicity": "4.39%"}
{"smiles": "C[C@H](CCC(=O)O)[C@H]1CC[C@H]2[C@@H]3C(=O)C[C@@H]4CC(=O)CC[C@]4(C)[C@H]3CC(=O)[C@]12C", "activity change, negative = cytotoxicity": "0.993% [at 42.5 µM]"}
{"smiles": "Cc1ccc(C=O)cc1C", "activity change, negative = cytotoxicity": "1.6%"}
{"smiles": "CCCCCCCCOS(=O)(=O)O", "activity change, negative = cytotoxicity": "3.76%"}
{"smiles": "CC(=O)/C=C/C1C(C)=CCC(C)C1(C)C", "note": "(centres undefined)", "activity change, negative = cytotoxicity": "0.314%"}
{"smiles": "CCCC(=O)C(C)=O", "activity change, negative = cytotoxicity": "-0.297%"}
{"smiles": "O=C1CCCC(=O)O1", "activity change, negative = cytotoxicity": "3.67%"}
{"smiles": "CCOC(=O)CC(=O)c1ccccc1", "activity change, negative = cytotoxicity": "0.0052%"}
{"smiles": "C[C@@H](O)[C@H]1C(=O)N2C(C(=O)O)=C(SCCN=CN)C[C@H]12", "activity change, negative = cytotoxicity": "2.2% [at 42.5 µM]"}
{"smiles": "CC(C)OC(=O)CCCCC(=O)OC(C)C", "activity change, negative = cytotoxicity": "-0.677%"}
{"smiles": "CNS(=O)(=O)CCc1ccc2[nH]cc(C3CCN(C)CC3)c2c1", "activity change, negative = cytotoxicity": "0.798% [at 42.5 µM]"}
{"smiles": "CC(=C(CCOC(=O)C(C)C)SSC(CCOC(=O)C(C)C)=C(C)N(C=O)Cc1cnc(C)nc1N)N(C=O)Cc1cnc(C)nc1N", "activity change, negative = cytotoxicity": "-1.05% [at 42.5 µM]"}
{"smiles": "O=S(=O)(O)c1ccc2cc(O)c(S(=O)(=O)O)cc2c1", "activity change, negative = cytotoxicity": "3.29%"}
{"smiles": "CCCCCCCC/C=C\\CCCCCCCC(=O)OCCCC", "activity change, negative = cytotoxicity": "0.614% [at 19 µM]"}
{"smiles": "CCOC(=O)[C@H](CCc1ccccc1)N[C@@H](C)C(=O)N1C(=O)N(C)C[C@H]1C(=O)O", "activity change, negative = cytotoxicity": "3.68% [at 42.5 µM]"}
{"smiles": "O=C(O)c1ccc(Cl)cc1Cl", "activity change, negative = cytotoxicity": "3.53%"}
{"smiles": "N#Cc1ccc(C(=O)O)cc1", "activity change, negative = cytotoxicity": "-1.99%"}
{"smiles": "CCCCCCCCC1CCC(=O)O1", "note": "(centres undefined)", "activity change, negative = cytotoxicity": "2.99%"}
{"smiles": "CN1CCN(CC(=O)N2c3ccccc3C(=O)Nc3cccnc32)CC1", "activity change, negative = cytotoxicity": "-6.25% [at 8.39 µM]"}
{"smiles": "O=C(CS(=O)Cc1ccco1)NC/C=C\\COc1cc(CN2CCCCC2)ccn1", "note": "(centres undefined)", "activity change, negative = cytotoxicity": "1.53% [at 42.5 µM]"}
{"smiles": "COc1cc(C(=S)N2CCOCC2)cc(OC)c1OC", "activity change, negative = cytotoxicity": "3.77% [at 42.5 µM]"}
{"smiles": "C=C1CC/C=C(\\C)CC[C@@H]2[C@@H]1CC2(C)C", "activity change, negative = cytotoxicity": "2.28%"}
{"smiles": "CC1(C)S[C@@H]2[C@H](N=CN3CCCCCC3)C(=O)N2[C@H]1C(=O)O", "activity change, negative = cytotoxicity": "-2.13% [at 42.5 µM]"}
{"smiles": "Nc1ncnc(Nc2ccccc2)n1", "activity change, negative = cytotoxicity": "11.1% [at 42.5 µM]"}
{"smiles": "CCN1CCc2nc(N)oc2CC1", "activity change, negative = cytotoxicity": "-2.58% [at 42.5 µM]"}
{"smiles": "CN(C)c1ccc(C=O)cc1", "activity change, negative = cytotoxicity": "0.698%"}
{"smiles": "CC(N)C(=O)OC(C)(C)Cc1ccc(Cl)cc1", "note": "(centres undefined)", "activity change, negative = cytotoxicity": "0.846% [at 42.5 µM]"}
{"smiles": "Cc1cc(Cl)c(C)cc1Cl", "activity change, negative = cytotoxicity": "-1.18%"}
